Data taken from the supplement of paper PMC10849652.
Targets with a hit are over-represented here; the source holds about 8,800 in all. About 0.5% of all pairs of compound and target were hits. A number with no mark means an inactive call.

How the values were obtained:
Test in all cases: log2 fold change, soluble protein after heating vs DMSO (PISA); higher = thermal stabilisation; K562 lysate, 10 uM; active = over 0.2 and 3.5 SD of the protein, either way, in both replicates (recomputed)
vemurafenib = compound: CCCS(=O)(=O)Nc1ccc(F)c(C(=O)c2c[nH]c3ncc(-c4ccc(Cl)cc4)cc23)c1F [vemurafenib]
Method in brief: (§1)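 Following dounce homogenisation of K562 pellets in PBS pH 7.4 with 1 mM MgCl2, crude extract at 1 mg/mL protein was incubated for 30 min with 10 μM compound. Aliquots were then heated for 3 min over 48°C-58°C and pooled, NP-40 was added to 0.5% at 4°C, and soluble protein was recovered as the supernatant at 21,000xg for 90 min. Channel-sum-equalised TMTpro 16plex LC-MS/MS quantified this protein. Each value, from duplicates, is a log-two fold change in thermal stability relative to solvent controls.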

[1] = compound: CCCS(=O)(=O)Nc1ccc(F)c(C(=O)c2c[nH]c3ncc(Cl)cc23)c1F
Method in brief: as §1

barasertib = compound: CCN(CCCOc1ccc2c(Nc3cc(CC(=O)Nc4cccc(F)c4)[nH]n3)ncnc2c1)CCOP(=O)(O)O [barasertib]
Method in brief: as §1

[2] = compound: CC[C@@H]1C(=O)N(C)c2cnc(Nc3ccc(C(=O)NC4CCN(C)CC4)cc3OC)nc2N1C1CCCC1
Method in brief: as §1

volasertib = compound: CC[C@@H]1C(=O)N(C)c2cnc(Nc3ccc(C(=O)N[C@H]4CC[C@H](N5CCN(CC6CC6)CC5)CC4)cc3OC)nc2N1C(C)C [volasertib]
Method in brief: as §1

[3] = compound: CCn1c(C(=O)N(C2CC2)C2CC2)cc2c3c(ncn3C)c(Nc3cc(C)n(C)n3)nc21
Method in brief: as §1

[4] = compound: CCn1cc(-c2ccnc3[nH]c(-c4cccc(CN(C)C)c4)cc23)c(-c2ccc(NC(=O)N(C)C)cc2)n1
Method in brief: as §1

[5] = compound: CN1CCC(CNc2ccc3ncc(-c4cccc(OC(F)(F)F)c4)n3n2)CC1
Method in brief: as §1

saracatinib = compound: CN1CCN(CCOc2cc(OC3CCOCC3)c3c(Nc4c(Cl)ccc5c4OCO5)ncnc3c2)CC1 [saracatinib]
Method in brief: as §1

sotrastaurin = compound: CN1CCN(c2nc(C3=C(c4c[nH]c5ccccc45)C(=O)NC3=O)c3ccccc3n2)CC1 [sotrastaurin]
Method in brief: as §1

alvocidib = compound: CN1CC[C@H](c2c(O)cc(O)c3c(=O)cc(-c4ccccc4Cl)oc23)[C@H](O)C1 [alvocidib]
Method in brief: as §1

Tubastatin A = compound: CN1CCc2c(c3ccccc3n2Cc2ccc(C(=O)NO)cc2)C1 [Tubastatin A]
Method in brief: as §1

[6] = compound: CNC(=O)C1=CC=CC=C1NC2=NC(=NC=C2Cl)NC3=C(C=C(C=C3)N4CCOCC4)OC
Method in brief: as §1

defactinib = compound: CNC(=O)c1ccc(Nc2ncc(C(F)(F)F)c(NCc3nccnc3N(C)S(C)(=O)=O)n2)cc1 [defactinib]
Method in brief: as §1

[7] = compound: CNc1nc(-c2ccc3c(N)n[nH]c3c2)cc(N2C[C@@H](C(=O)NC3CCCCC3)CC[C@H]2C)n1
Method in brief: as §1

encorafenib = compound: COC(=O)N[C@@H](C)CNc1nccc(-c2cn(C(C)C)nc2-c2cc(Cl)cc(NS(C)(=O)=O)c2F)n1 [encorafenib]
Method in brief: as §1

[8] = compound: COC(=O)[C@H](CCSC)NC(=O)C1=C(C=C(C=C1)NC[C@H](CS)N)C2=CC=CC=C2
Method in brief: as §1

alisertib = compound: COc1cc(Nc2ncc3c(n2)-c2ccc(Cl)cc2C(c2c(F)cccc2OC)=NC3)ccc1C(=O)O [alisertib]
Method in brief: as §1

[9] = compound: COc1cc2nc(-c3cc(F)ccc3O)nc(N[C@@H]3CNC[C@H]3C(C)(C)O)c2cc1OC
Method in brief: as §1

gefitinib = compound: COc1cc2ncnc(Nc3ccc(F)c(Cl)c3)c2cc1OCCCN1CCOCC1 [gefitinib]
Method in brief: as §1

Sequence of UniProt P17661 (P17661 whole entry, looked up): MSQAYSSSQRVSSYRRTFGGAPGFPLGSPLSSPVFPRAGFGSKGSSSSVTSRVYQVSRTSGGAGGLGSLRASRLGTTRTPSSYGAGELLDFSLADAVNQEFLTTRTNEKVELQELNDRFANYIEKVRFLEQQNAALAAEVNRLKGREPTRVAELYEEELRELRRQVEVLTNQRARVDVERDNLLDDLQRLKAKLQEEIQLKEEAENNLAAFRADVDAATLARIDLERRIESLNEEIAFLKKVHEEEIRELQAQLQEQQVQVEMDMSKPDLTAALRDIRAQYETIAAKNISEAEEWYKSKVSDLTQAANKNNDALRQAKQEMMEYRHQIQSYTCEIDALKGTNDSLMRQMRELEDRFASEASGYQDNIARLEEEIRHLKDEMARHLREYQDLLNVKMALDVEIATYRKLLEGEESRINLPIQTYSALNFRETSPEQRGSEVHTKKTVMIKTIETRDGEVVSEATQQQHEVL
Sequence of UniProt Q5EBM0 (Q5EBM0 whole entry, looked up): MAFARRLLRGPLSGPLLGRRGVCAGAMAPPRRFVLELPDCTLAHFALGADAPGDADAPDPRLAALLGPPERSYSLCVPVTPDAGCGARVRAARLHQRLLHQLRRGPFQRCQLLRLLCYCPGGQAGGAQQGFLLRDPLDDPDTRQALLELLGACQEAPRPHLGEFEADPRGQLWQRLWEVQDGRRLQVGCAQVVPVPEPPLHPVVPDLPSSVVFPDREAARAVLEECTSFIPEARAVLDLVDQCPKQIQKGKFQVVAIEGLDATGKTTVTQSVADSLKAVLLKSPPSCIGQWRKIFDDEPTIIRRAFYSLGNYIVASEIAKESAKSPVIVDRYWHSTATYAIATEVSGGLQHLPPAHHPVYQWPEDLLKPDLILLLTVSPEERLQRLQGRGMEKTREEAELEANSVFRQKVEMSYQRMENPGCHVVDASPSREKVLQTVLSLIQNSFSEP
Sequence of UniProt Q9H078 (Q9H078 whole entry, looked up): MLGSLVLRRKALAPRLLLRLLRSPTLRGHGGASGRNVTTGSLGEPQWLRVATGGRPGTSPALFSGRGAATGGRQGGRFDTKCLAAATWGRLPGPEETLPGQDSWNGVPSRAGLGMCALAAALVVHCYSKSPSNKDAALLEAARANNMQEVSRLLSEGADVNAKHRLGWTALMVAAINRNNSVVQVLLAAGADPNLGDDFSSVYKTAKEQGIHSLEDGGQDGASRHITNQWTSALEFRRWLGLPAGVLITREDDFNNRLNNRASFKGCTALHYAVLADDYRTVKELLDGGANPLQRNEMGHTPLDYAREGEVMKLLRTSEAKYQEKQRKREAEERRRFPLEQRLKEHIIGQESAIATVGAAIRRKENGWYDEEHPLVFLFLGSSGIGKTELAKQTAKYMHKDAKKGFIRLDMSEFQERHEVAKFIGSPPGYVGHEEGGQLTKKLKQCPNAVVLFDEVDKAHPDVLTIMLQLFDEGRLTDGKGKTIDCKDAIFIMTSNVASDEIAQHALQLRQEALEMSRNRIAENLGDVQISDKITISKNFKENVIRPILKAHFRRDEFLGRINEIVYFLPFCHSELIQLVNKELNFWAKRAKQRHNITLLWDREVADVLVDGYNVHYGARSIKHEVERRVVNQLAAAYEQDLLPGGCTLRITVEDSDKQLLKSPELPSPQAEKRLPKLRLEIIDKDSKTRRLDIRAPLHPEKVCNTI
Sequence of UniProt P09543 (P09543 whole entry, looked up): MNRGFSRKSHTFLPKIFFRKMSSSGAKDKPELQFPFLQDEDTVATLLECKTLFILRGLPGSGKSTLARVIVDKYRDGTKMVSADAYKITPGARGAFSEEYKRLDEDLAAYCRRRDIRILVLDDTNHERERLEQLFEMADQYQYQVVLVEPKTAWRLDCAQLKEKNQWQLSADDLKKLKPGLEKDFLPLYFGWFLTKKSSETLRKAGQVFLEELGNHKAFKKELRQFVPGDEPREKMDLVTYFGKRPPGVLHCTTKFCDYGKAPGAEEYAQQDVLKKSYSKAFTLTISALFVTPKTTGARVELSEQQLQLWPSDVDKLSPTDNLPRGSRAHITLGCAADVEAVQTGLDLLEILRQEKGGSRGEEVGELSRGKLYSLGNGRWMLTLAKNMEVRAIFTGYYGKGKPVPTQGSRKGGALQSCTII
Sequence of UniProt P29373 (P29373 whole entry, looked up): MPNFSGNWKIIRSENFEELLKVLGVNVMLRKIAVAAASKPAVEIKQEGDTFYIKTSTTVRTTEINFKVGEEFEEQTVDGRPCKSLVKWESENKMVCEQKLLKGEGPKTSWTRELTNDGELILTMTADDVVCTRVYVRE
Sequence of UniProt Q9NRF8 (Q9NRF8 whole entry, looked up): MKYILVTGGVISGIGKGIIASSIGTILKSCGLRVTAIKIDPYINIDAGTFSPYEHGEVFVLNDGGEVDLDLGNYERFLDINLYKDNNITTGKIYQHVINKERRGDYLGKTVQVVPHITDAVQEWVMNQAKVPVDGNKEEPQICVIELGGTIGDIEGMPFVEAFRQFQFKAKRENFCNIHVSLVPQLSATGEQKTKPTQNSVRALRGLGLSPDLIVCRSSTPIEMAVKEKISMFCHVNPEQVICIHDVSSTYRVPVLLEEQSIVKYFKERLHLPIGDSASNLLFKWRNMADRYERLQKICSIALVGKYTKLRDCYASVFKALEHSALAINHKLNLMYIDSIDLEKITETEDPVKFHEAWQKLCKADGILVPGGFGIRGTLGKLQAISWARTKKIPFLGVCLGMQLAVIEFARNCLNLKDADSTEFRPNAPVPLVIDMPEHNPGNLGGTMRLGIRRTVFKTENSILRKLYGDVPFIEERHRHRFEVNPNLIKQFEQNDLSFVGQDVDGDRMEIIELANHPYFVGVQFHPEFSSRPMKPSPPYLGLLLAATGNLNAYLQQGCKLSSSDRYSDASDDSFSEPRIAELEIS
Sequence of UniProt P68400 (P68400 whole entry, looked up): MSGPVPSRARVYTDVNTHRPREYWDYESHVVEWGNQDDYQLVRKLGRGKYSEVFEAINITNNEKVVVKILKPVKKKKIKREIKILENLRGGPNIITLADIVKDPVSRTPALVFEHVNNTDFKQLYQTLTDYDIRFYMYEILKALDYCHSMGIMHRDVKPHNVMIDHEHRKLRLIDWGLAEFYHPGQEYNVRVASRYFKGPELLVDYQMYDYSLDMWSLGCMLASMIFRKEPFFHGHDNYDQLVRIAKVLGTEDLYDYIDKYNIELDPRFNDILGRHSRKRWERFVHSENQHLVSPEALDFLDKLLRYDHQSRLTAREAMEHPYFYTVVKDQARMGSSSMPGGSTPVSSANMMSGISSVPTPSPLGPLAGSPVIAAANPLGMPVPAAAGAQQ
Sequence of UniProt P49674 (P49674 whole entry, looked up): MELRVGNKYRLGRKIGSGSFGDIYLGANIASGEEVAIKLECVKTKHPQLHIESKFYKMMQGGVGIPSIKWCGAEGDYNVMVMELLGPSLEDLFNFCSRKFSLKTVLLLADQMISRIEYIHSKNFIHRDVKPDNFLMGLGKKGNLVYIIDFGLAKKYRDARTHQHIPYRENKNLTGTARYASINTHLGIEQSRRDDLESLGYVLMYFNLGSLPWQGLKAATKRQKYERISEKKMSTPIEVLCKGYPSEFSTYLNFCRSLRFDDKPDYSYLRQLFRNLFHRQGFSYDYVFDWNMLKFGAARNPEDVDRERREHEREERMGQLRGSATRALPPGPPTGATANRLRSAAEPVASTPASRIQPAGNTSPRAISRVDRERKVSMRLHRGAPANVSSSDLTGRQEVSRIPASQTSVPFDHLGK
Sequence of UniProt P30622 (P30622 whole entry, looked up): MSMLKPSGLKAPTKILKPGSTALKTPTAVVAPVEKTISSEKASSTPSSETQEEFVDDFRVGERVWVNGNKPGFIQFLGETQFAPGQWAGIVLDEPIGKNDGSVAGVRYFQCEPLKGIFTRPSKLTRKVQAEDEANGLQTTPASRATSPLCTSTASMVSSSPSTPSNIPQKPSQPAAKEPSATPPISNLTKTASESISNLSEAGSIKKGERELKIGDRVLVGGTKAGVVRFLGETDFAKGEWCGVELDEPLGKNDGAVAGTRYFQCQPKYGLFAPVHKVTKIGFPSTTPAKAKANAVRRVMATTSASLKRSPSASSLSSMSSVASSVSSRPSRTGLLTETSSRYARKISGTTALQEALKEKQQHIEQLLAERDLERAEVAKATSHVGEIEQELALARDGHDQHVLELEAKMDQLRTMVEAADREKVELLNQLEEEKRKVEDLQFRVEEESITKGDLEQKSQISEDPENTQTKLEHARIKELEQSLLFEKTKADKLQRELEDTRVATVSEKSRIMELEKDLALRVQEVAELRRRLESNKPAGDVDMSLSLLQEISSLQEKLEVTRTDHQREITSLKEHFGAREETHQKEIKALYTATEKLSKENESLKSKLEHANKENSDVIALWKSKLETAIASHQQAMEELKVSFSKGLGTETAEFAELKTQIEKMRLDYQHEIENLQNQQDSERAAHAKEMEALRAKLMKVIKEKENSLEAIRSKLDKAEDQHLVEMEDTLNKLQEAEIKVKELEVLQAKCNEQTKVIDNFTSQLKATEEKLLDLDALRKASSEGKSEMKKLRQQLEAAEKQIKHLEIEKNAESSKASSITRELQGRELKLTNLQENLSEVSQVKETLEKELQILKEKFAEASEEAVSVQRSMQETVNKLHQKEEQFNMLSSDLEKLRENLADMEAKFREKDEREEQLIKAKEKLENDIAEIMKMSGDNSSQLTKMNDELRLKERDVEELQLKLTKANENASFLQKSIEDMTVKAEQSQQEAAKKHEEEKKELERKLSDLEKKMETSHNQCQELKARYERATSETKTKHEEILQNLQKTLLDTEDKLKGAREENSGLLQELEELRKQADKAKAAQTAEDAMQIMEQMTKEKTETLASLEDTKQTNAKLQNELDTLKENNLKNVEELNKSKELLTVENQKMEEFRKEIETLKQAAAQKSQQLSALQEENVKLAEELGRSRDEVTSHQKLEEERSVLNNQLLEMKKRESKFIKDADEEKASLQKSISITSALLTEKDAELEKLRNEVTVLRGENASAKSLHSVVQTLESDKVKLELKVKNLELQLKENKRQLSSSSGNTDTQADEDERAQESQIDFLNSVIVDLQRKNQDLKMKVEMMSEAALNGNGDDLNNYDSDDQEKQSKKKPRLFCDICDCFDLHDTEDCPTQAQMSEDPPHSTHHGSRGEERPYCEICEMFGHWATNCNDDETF

| Target | log2 fold change (vemurafenib) | log2 fold change [1] | log2 fold change (barasertib) | log2 fold change [2] | log2 fold change (volasertib) | log2 fold change [3] | log2 fold change [4] | log2 fold change [5] | log2 fold change (saracatinib) | log2 fold change (sotrastaurin) | log2 fold change (alvocidib) | log2 fold change (Tubastatin A) | log2 fold change [6] | log2 fold change (defactinib) | log2 fold change [7] | log2 fold change (encorafenib) | log2 fold change [8] | log2 fold change (alisertib) | log2 fold change [9] | log2 fold change (gefitinib) |
| --- | --- | --- | --- | --- | --- | --- | --- | --- | --- | --- | --- | --- | --- | --- | --- | --- | --- | --- | --- | --- |
| DES (UniProt P17661) | 0.084 | 0.008 | -0.001 | 0.045 | 0.058 | -0.026 | -0.434 (active) | 0.149 | 0.106 | -0.012 | -0.144 | 0.091 | -0.023 | -0.056 | 0.26 | 0 | -0.029 | -0.017 | 0.117 | 0.04 |
| CTPS2 (UniProt Q9NRF8) | 0.002 | 0.01 | 0.015 | -0.028 | -0.009 | 0.011 | -0.041 | 0.058 | 0.012 | -0.044 | -0.01 | 0.015 | -0.009 | 0.01 | -0.006 | 0.01 | -0.043 | -0.017 | 0.011 | 0.011 |
| DCTN1 (UniProt Q14203) | -0.025 | 0.008 | 0.021 | -0.021 | -0.048 | 0.002 | 0.034 | -0.034 | 0.029 | -0.003 | 0.03 | -0.048 | 0.009 | 0.008 | -0.02 | 0.008 | 0.119 | -0.019 | 0.01 | -0.002 |
| CRABP2 (UniProt P29373) | 0.128 | 0.007 | 0.528 | -0.139 | 0.026 | -0.005 | 0.089 | -0.003 | 0.092 | 0.001 | -0.025 | -0.116 | -0.04 | -0.015 | 0.006 | -0.209 | 0.082 | -0.109 | -0.018 | 0.01 |
| CLIC2 (UniProt O15247) | -0.004 | 0.007 | -0.039 | -0.014 | -0.011 | -0.006 | -0.064 | -0.005 | 0.015 | 0 | 0.002 | -0.002 | 0.034 | 0.03 | 0.024 | -0.016 | 0.018 | 0.02 | -0.014 | -0.038 |
| CIP2A (UniProt Q8TCG1) | 0.036 | 0.019 | 0.153 | 0.001 | -0.086 | 0.037 | -0.07 | -0.075 | 0.009 | 0.014 | 0.009 | -0.294 (active) | -0.015 | 0.003 | -0.074 | 0.008 | 0.053 | -0.004 | -0.014 | -0.018 |
| CLPB isoform 2 (UniProt Q9H078) | 0.011 | 0.023 | 0.026 | 0.007 | -0.042 | 0.044 | 0.078 | -0.045 | 0.004 | -0.012 | 0.065 | -0.075 | 0.031 | 0.086 | -0.049 | 0.025 | -0.053 | 0.001 | -0.036 | 0.034 |
| CNP (UniProt P09543) | 0.005 | -0.011 | 0.003 | -0.097 | -0.022 | 0.019 | -0.023 | -0.028 | 0.01 | -0.008 | -0.005 | -0.06 | 0.011 | 0.028 | -0.03 | 0.02 | -0.003 | 0.029 | 0 | -0.025 |
| CSNK2A1 (UniProt P68400) | -0.124 | 0.017 | -0.025 | -0.057 | -0.039 | 0.006 | -0.009 | 0.165 | -0.028 | 0.019 | 0.077 | 0.019 | 0.337 (active) | 0.056 | -0.002 | -0.004 | -0.005 | 0.012 | 0.112 | -0.024 |
| DPH5 isoform 5 (UniProt Q9H2P9) | 0.144 | 0.016 | -0.05 | 0.16 | 0.273 | -0.011 | 0.182 | 0.033 | -0.029 | 0.049 | -0.012 | 0.02 | 0.119 | -0.002 | 0.02 | -0.044 | -0.024 | -0.045 | -0.018 | 0.04 |
| CMSS1 (UniProt Q9BQ75) | -0.011 | 0.005 | 0.023 | -0.007 | -0.011 | 0 | 0.212 | -0.086 | 0.007 | -0.003 | 0.013 | -0.036 | -0.02 | -0.009 | -0.032 | 0.015 | 0.024 | 0.02 | 0.004 | 0.025 |
| CORO1A (UniProt P31146) | -0.021 | -0.001 | 0.013 | 0.025 | -0.035 | 0.11 | -0.113 | 0.021 | -0.169 | -0.007 | 0 | -0.02 | 0.013 | -0.034 | 0.037 | -0.051 | 0.144 | -0.018 | -0.021 | -0.037 |
| CMPK2 (UniProt Q5EBM0) | 0.026 | 0.048 | 0.155 | 0.018 | 0.015 | -0.03 | -0.001 | 0.007 | 0.006 | -0.019 | -0.046 | 0.005 | 0.018 | 0.027 | -0.006 | 0.01 | 0.028 | -0.026 | 0.018 | -0.022 |
| CLIP1 isoform 1 (UniProt P30622) | -0.011 | 0.016 | -0.011 | 0.034 | 0.034 | -0.03 | -0.055 | 0.02 | 0.021 | 0.008 | -0.005 | 0.038 | 0.014 | -0.006 | -0.008 | 0.003 | -0.03 | -0.016 | 0.014 | 0.001 |
| CSNK1E (UniProt P49674) | -0.013 | -0.038 | 0.029 | 0.135 | -0.01 | 0.11 | -0.013 | 0.237 | 0.069 | 0.061 | 0.021 | -0.159 | 0.129 | -0.017 | 0.093 | -0.032 | 0.028 | -0.034 | 0.048 | 0.012 |
| CLCN3 isoform 2 (UniProt P51790) | -0.015 | 0.052 | -0.004 | 0.003 | -0.022 | -0.024 | -0.039 | 0.013 | -0.018 | 0.054 | -0.02 | 0.02 | 0.024 | -0.015 | 0.033 | 0.041 | 0.022 | -0.007 | -0.002 | 0.005 |
